From PubChem BioAssay come the findings set out here.

The target in the test is NADPH oxidase 5 (Homo sapiens) (UniProt Q96PH1). Nature of the test: compounds shifting NOX5 Amplex Red fluorescence – cell-based, HEK293-NOX5, NOX inhibitor project, primary screen (AID 1161). The settings on record: HEK293-NOX5, ionomycin, 45 min, higher = more signal.
Chain of NADPH oxidase 5 (Homo sapiens) (Q96PH1 whole entry, looked up): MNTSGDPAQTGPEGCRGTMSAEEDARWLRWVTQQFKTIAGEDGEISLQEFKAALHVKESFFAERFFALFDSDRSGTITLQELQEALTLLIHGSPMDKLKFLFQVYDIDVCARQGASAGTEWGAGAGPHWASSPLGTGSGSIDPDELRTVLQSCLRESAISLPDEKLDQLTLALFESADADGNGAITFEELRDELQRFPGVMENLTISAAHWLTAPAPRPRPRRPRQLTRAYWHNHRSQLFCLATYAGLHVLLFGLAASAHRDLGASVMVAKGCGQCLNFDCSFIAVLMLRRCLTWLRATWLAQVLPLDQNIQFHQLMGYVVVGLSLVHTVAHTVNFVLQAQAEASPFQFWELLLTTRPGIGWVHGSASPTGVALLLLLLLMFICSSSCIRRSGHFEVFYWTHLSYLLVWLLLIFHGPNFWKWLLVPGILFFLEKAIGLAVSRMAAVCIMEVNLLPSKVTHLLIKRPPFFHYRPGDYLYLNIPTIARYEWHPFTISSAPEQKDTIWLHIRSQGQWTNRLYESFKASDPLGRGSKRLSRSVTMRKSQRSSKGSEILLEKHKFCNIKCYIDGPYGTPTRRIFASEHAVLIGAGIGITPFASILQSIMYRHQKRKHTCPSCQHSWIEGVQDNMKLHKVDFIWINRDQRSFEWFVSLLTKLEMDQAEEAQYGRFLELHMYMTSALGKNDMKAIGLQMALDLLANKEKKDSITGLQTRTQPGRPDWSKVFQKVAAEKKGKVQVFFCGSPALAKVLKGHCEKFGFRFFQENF
Regarding `COc1ccc([Si](C)(C)[C@@H]2[C@@H](CCO)O[C@]3(C(=O)N(Cc4ccc(NC(C)=O)cc4)c4ccccc43)[C@H]2C)cc1`, the z-score came out at 0.207.
In the case of `CCCCC(=C=CC[C@H](O)c1ccccc1OCCO)C[C@H](O)COCc1ccccc1`, the z-score was -2.05.
On to `COC(=O)[C@H]1COC(c2ccc(OCCCO)cc2)=N1`, for which the z-score was -0.663.
Consider `CC(C)C[C@@H]1NC(=O)[C@H]2C[C@@H](C(=O)NCCCCCCN(C)C)[C@@H](c3cccc(OCCO)c3)N2C1=O`, for which the z-score turned out to be 1.84.
In the case of `O=C1O[C@@H](c2ccccc2)[C@@H](c2ccccc2)N2[C@@H](c3ccccc3OCCO)[C@]3(C(=O)Nc4ccc(C#CCCO)cc43)[C@@H](C(=O)O)[C@H]12`, the z-score is -0.847.
With `CC(C)NC(=O)[C@@]1(C)c2ccccc2C(=O)N(Cc2cc(F)cc(C(F)(F)F)c2)[C@H]1c1ccc(CO)cc1`, the z-score was -0.117.
For `O=C1O[C@@H](c2ccccc2)[C@@H](c2ccccc2)N2[C@@H](c3ccc(OCCO)cc3)[C@]3(C(=O)Nc4ccccc43)[C@@H](C(=O)N3CCN(c4ncccn4)CC3)[C@H]12` the value was 1; for `CCc1cc2c(nc1CC)CCN(CCC(C)=NOC[C@@H](O)[C@H]1O[C@@H]3OC(C)(C)O[C@@H]3[C@H]1O)C2`, 2.57.
As for `C=CC[C@@H]1C=C[C@H](ON=C(C)CCN2CCc3nc(CC)c(CC)cc3C2)[C@@H](CO)O1`, the z-score worked out at 1.82.
As to `CN(C)CCCNC(=O)[C@@H]1c2ccccc2C(=O)N(Cc2cc(F)cc(C(F)(F)F)c2)[C@H]1c1ccc(CO)cc1`, the z-score was -2.19.
Regarding `O=C1[C@H]2[C@H]3[C@H](O)[C@H](O)CC(=NOC[C@@H](O)COCc4ccco4)[C@H]3CC[C@H]2C(=O)N1c1cccc(Oc2ccccc2)c1`, the z-score was -0.185.
As to `CS(=O)(=O)CCOC(=O)C1=CC(CCCO)=CC(c2cccs2)N(Cc2cccc(OC(F)(F)F)c2)C=C1C(=O)OCCS(C)(=O)=O` (centres undefined), the z-score was -2.09.
For `CC(CCC(=O)OC[C@H]1O[C@H](C#Cc2ccccc2)C=C[C@@H]1Oc1ccc(C)cc1)=NO[C@@H](C)c1cn([C@H](CO)Cc2ccccc2)nn1`, the z-score was -0.428.
Regarding `COc1ccc(O[C@H]2C=C[C@@H](c3ccccc3)O[C@@H]2COC(=O)CCC(C)=NO[C@@H](C)c2cc(-c3c(C)cc(C)cc3C)no2)cc1`, the z-score was -1.09.
`CC(C)[C@@H](OCc1ccccc1)[C@H](C)C=NO[C@H](C)c1cn([C@H](CO)Cc2ccccc2)nn1`: the z-score was -1.41.
As for `COc1cccc([C@H]2Oc3ccc(OC)cc3C(=NOC(C)CN3CCCc4nc(C)c(C)cc43)[C@@H]2O)c1` (some centres undefined), the z-score came out at 1.57.
As to `O=C1C[C@@H](O)[C@@H](O)[C@@H]2[C@@H]3C(=O)N(C4CCCCC4)C(=O)[C@@H]3CC[C@H]12`, the z-score is -0.883.
`COc1ccc([Si](C)(C)[C@H]2[C@H](CC(=O)N3CCC[C@H]3CO)O[C@@]3(C(=O)N(Cc4cccc(N5C(=O)COc6ccccc65)c4)c4ccccc43)[C@@H]2C)cc1`: the z-score was 2.99.
For the molecule `CC(C)NC(=O)[C@@]1(c2ccc([N+](=O)[O-])cc2)CC(=O)N(CC23CC4CC(CC(C4)C2)C3)[C@@H]1c1ccc(CO)cc1I`, the z-score is 1.35.
For `C=CCOC(=O)[C@H]1[C@@H]2C(=O)O[C@@H](c3ccccc3)[C@@H](c3ccccc3)N2[C@@H](c2ccc(OCCOC(=O)[C@H]3C[C@H]4C(=O)N5CCC[C@H]5C(=O)N4[C@H]3c3cccc(OCCO)c3)cc2)[C@]12C(=O)Nc1ccc(I)cc12` the value was 0.261; for `CC(C)CN1CCc2nc(-c3ccccc3)c3c(c2CC1)CO[C@@H](C)C3`, -0.334.
As for `CC(C)OC(=O)C=C1C[C@@H](c2ccc(C#N)cc2)O[C@@H](c2ccc(C#N)cc2)O1`, the z-score is -0.607.
As for `C=CC[C@@H]1C=C[C@H](ON=C[C@@H](OC)[C@H](C)C=CCC(=O)OC)[C@@H](CO)O1`, the z-score is -0.255.
As for `CN1C(=O)C2C(C1=O)C1C=C(CCCO)C2C(c2ccc(CN3CCCC3)cc2)N1C` (centres undefined), the z-score was -0.91.
For `COCC(=C=CC[C@@H](O)c1ccccc1OCCO)CCO`, the z-score was -0.132.
Take `COCCOC(=O)N1C(=O)[C@@]2(c3cc(C#CCNC(N)=O)ccc31)[C@H](c1ccc(O)cc1)N1[C@H](c3ccccc3)[C@H](c3ccccc3)OC(=O)[C@H]1[C@@H]2C(=O)N1CCCCCCC1`: the z-score came out at 1.48.
As to `C=C(/C(=C/C[C@H](OC(=O)c1ccncc1)c1ccc(OCCO)cc1)c1cnc2ccccc2c1)C(C)C`, the z-score was -0.699.
`Cc1cc2c(c(=O)o1)[C@H](O)[C@H]1O[C@H]1C2=O`: the z-score is -1.39.
As to `COC(=O)[C@@H]1CC[C@H](C)[C@@H](c2ccc(C)cc2)N1C(=O)c1ccc(C=NOC[C@@H](O)COCc2ccco2)cc1`, the z-score amounted to 0.254.
